Reference: the supplement of paper PMC9801561
± gives the standard deviation of the averaged measurements.

What was measured:
[1] = test system: Escherichia coli Nissle 1917; assay: area under OmniLog respiration curve over 48 h (OmniLog units x h); higher = more growth / nutrient utilisation; extreme values may be limits of the assay; details: incubation: 48 h, 37 °C
[2] = test system: Escherichia coli Nissle 1917; assay: DuctApe activity index of respiration/growth curve (0 no growth to 9 maximum) (index 0-9); higher = more growth / nutrient utilisation, active = 3 or more; extreme values may be limits of the assay; details: incubation: 48 h, 37 °C
[3] = nutrient role: C-Source, carboxylic acid
[4] = nutrient role: sole phosphorus source (pyruvate carbon)
[5] = nutrient role: sole sulfur source (pyruvate carbon)
[6] = nutrient role: sole nitrogen source (pyruvate carbon)
[7] = nutrient role: C-Source, carbohydrate
[8] = nutrient role: N-Source, inorganic
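Throughout, for DuctApe activity index of respiration/growth curve (0 no growth to 9 maximum): biolog PM4 phosphorus and sulfur plates, tetrazolium violet dye reduction read in the OmniLog every 15 min, kinetic curves scored by DuctApe, each plate run in triplicate.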

## O=C(O)CC(Br)C(=O)O (configuration not stated) [Bromosuccinic acid]
[1]; [3]
  area under OmniLog respiration curve: 7400 ± 380
[2]; [3]
  DuctApe activity index: 8 (active)

## OP(O)(=S)S [Dithiophosphate]
[1]; [4]
  area under OmniLog respiration curve: 9000 ± 660
[1]; [5]
  area under OmniLog respiration curve: 7150 ± 210
[2]; [4]
  DuctApe activity index: 8.67 (active)
[2]; [5]
  DuctApe activity index: 7.67 (active)

## CN [Methylamine]
[1]; [6]
  area under OmniLog respiration curve: 61 ± 97
[2]; [6]
  DuctApe activity index: 0 (inactive)

## OP(O)(O)=S [Thiophosphate]
[1]; [4]
  area under OmniLog respiration curve: 9350 ± 660
[1]; [5]
  area under OmniLog respiration curve: 6760 ± 260
[2]; [4]
  DuctApe activity index: 8.67 (active)
[2]; [5]
  DuctApe activity index: 7 (active)

## CN(CC(=O)O)C(=N)NP(=O)(O)O [Phosphocreatine]
[1]; [4]
  area under OmniLog respiration curve: 8760 ± 510
[2]; [4]
  DuctApe activity index: 8.67 (active)

## N#C[C@H](O[C@@H]1O[C@H](CO[C@@H]2O[C@H](CO)[C@@H](O)[C@H](O)[C@H]2O)[C@@H](O)[C@H](O)[C@H]1O)c1ccccc1 [Amygdalin]
[1]; [7]
  area under OmniLog respiration curve: 4.97 ± 0.43
[2]; [7]
  DuctApe activity index: 0 (inactive)

## CCOP(=O)(OCC)OCC [Triethyl Phosphate]
[1]; [4]
  area under OmniLog respiration curve: 4.72
[2]; [4]
  DuctApe activity index: 0 (inactive)

## O=C(O)CCCO [g-Hydroxybutyric acid]
[1]; [3]
  area under OmniLog respiration curve: 5800 ± 210
[2]; [3]
  DuctApe activity index: 7 (active)

## CCSCCC(N)C(=O)O (racemic) [DL-Ethionine]
[1]; [5]
  area under OmniLog respiration curve: 286 ± 250
[2]; [5]
  DuctApe activity index: 0 (inactive)

## NCCc1ccccc1 [Phenylethylamine]
[1]; nutrient role: C-Source, amine
  area under OmniLog respiration curve: 5.51 ± 1.4
[2]; nutrient role: C-Source, amine
  DuctApe activity index: 0 (inactive)

## NCC(O)c1ccc(O)cc1 (racemic) [D,L-Octopamine]
[1]; nutrient role: C-Source, amine
  area under OmniLog respiration curve: 6.75 ± 3.5
[2]; nutrient role: C-Source, amine
  DuctApe activity index: 0 (inactive)

## O=[N+]([O-])O [Nitrate]
[1]; [8]
  area under OmniLog respiration curve: 4.72
[2]; [8]
  DuctApe activity index: 0 (inactive)

## O=PO [Hypophosphite]
[1]; [4]
  area under OmniLog respiration curve: 2600 ± 590
[2]; [4]
  DuctApe activity index: 4 (active)

## NCCP(=O)(O)O [2-Aminoethyl Phosphonic acid]
[1]; [4]
  area under OmniLog respiration curve: 8180 ± 390
[2]; [4]
  DuctApe activity index: 8 (active)

## O=C1NC(=O)C(=O)C(=O)N1 [Alloxan]
[1]; [6]
  area under OmniLog respiration curve: 402 ± 390
[2]; [6]
  DuctApe activity index: 1.67 (inactive)

## NCCc1ccccc1 [b-Phenylethylamine]
[1]; [6]
  area under OmniLog respiration curve: 11.4 ± 12
[2]; [6]
  DuctApe activity index: 0 (inactive)

## CCN [Ethylamine]
[1]; [6]
  area under OmniLog respiration curve: 8.5 ± 6.5
[2]; [6]
  DuctApe activity index: 0 (inactive)

## NCCc1ccc(O)cc1 [Tyramine]
[1]; nutrient role: C-Source, amine
  area under OmniLog respiration curve: 33 ± 46
[1]; [6]
  area under OmniLog respiration curve: 35.9 ± 54
[2]; nutrient role: C-Source, amine
  DuctApe activity index: 0 (inactive)
[2]; [6]
  DuctApe activity index: 0 (inactive)
